A selection: hits, their analogues and other compounds. The true share with any hit is near 12%.
AMA1-RON2 inh – AMA1-RON2 (P. falciparum) interaction inhibition; 0.2% of 360,000 active; AlphaScreen AMA1-biotinylated RON2 peptide binding; Potency, µM (doses to about 58.2 µM), most hits filed as inhibitors; also: nearly all actives have a fitted effect of over 45% in size
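AMA1 (3D7) with his tag at 25 nM final met compounds first, then biotinylated RON2 peptide at 25 nM; detection used donor plus acceptor beads, 10 µg/mL apiece, read by AlphaScreen after 30 min at room temperature.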
HCV inh – inhibitors of hepatitis C virus infection | Huh7.5.1 HCVcc-Cre infection, luciferase reporter, 44 h | Potency, µM (titrated, usually from 41.8 µM), usual class: inhibitors | 3.4% of 340,000 active
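HCVcc-Cre virus at an moi near 0.5 was added right after compound to cells cultured 4 h from seeding (1,000 cells/well). Luciferase activity was determined 44 h later, 15 min after substrate addition at RT.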
Pf growth 48h – inhibits P. falciparum growth in the first generation, 48 h; P. falciparum luciferase growth in erythrocytes, 48 h; Potency, µM (series often up to 28.7 µM), most hits filed as inhibitors; 5.9% of 310,000 active
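Luciferase-expressing P. falciparum in infected erythrocytes (2% hematocrit, 0.1% parasitemia final) in RPMI 1640/0.5% Albumax were exposed to compound for 48 hours at 37 C, 5% CO2; growth read as luminescence.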
Pf growth 96h – P. falciparum growth inhibition at 96 hours. Potency, µM (series often up to 28.7 µM), usual class: inhibitors. 6.9% of 320,000 active. P. falciparum luciferase reporter growth, 96 h. AID 504834
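P. falciparum expressing integrated firefly luciferase, in erythrocytes at 2% hematocrit, 0.05% parasitemia, incubated with compounds 96 h at 37 C, 5% CO2. Growth inhibition read as loss of luminescence; two-generation exposure targets delayed-death apicoplast inhibitors.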
NS1 function inh – blocks influenza NS1 protein function | 0.4% of 270,000 active | AID 2326 | Potency, µM (top dose mostly 46.1 µM); calls by dose curve; also: actives are rising curves; nearly all actives have a fitted effect of over 50% in size
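Compounds were scored for reversing the slow growth caused by influenza A NS1 in S. cerevisiae, measured by optical density at 600 nm. Assay medium contained 2% galactose at pH 6.0; NS1-free yeast of the same strain were the positive control.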
SARS PLpro yeast – SARS-CoV PLP inhibition in yeast; S. cerevisiae expressing SARS-CoV PLpro, growth rescue; Potency, µM (doses to about 32.9 µM), actives largely listed as activators; 0.19% of 330,000 active; AID 485353; calls by dose curve; also: nearly all actives have a fitted effect of over 55% in size
Numbers stand for hits; i = inactive; ? = inconclusive; nt = not tested or not shown; [ ] = dose if it differs, or a comment. Unless noted, calls follow the shape of the dose curve; as a rule, active = well fitted curve in the direction sought with a large enough effect; inconclusive = small, poorly fitted or top-dose-only effect, or another doubt; inactive = no such curve, though single readings can be large; an effect the other way counts as inactive or inconclusive.

SMILES | AMA1-RON2 inh | HCV inh | Pf growth 48h | Pf growth 96h | NS1 function inh | SARS PLpro yeast
CCOC(=O)[C@H]1[C@H]2COc3ccc(Br)cc3[C@H]2N2C(=O)CN(CCc3c[nH]c4ccccc34)C(=O)[C@@]12C | i | i | nt | nt | nt | nt
CCOc1ccc(NC(=S)N2CCN(S(C)(=O)=O)CC2)cc1 | i | nt | ? | ? | i | ?
COc1ccc(N2C(=S)NC3N2C(=S)NC3(C)c2ccccc2)cc1 (stereo unspecified) | i | i | i | i | nt | i
O=C(COc1coc(CN2CCCc3ccccc32)cc1=O)Nc1cccc([N+](=O)[O-])c1 | i | ? | ? | 6.6µM | nt | i
COc1ccc(NC(=O)NNC(=O)C(C)Oc2ccc(C(C)C)cc2)c(OC)c1 (stereo unspecified) | i | i | i | ? | i | i
CC1CC2C3CCC4=CC(=O)C=CC4(C)C3(F)C(O)CC2(C)C1(O)C(=O)CO (stereo unspecified) | i | i | i | i | i | i
COc1cccc2sc(NN)nc12 | i | i | i | ? | nt | i
C#CCOCCOCCOCCNc1nc(N2CCN(C(=O)CCCCCCCCCCNC(=O)[C@H](CCC(=O)O)n3cc(CCCCCN)nn3)CC2)nc(N2CCN(C(=O)CCCCCCCCCCNC(=O)[C@@H]([C@H](C)O)n3cc(C)nn3)CC2)n1 | i | i | 3.29µM | ? | nt | i
CCOC(=O)c1[nH]c2ccc(Cl)cc2c1NC(=O)/C=C/c1ccc2c(c1)OCO2 | i | i | i | i | i | i
CC1=C(C(=O)OCc2ccc(C)cc2)C(c2ccc(O)c([N+](=O)[O-])c2)NC(=O)N1 (stereo unspecified) | i | i | 12µM | i | nt | i
COC(=O)C1=C(C)NC(=S)NC1c1ccc(OC(=O)c2ccco2)cc1 (stereo unspecified) | i | i | i | ? | i | i
CSc1ccccc1OCc1cc(C(=O)NC2CCOC(C)(C)C2)no1 (stereo unspecified) | i | nt | i | ? | i | i
Cc1ccc(OC2CCN(C(=O)[C@H]3O[C@@H](n4ccc(N)nc4=O)[C@H](O)[C@@H]3O)CC2)cc1 | i | nt | nt | nt | nt | nt
COc1ccc(C(=O)N2CCc3[nH]nc(-c4ccccc4)c3C2)cc1 | i | 11µM | i | i | i | i
CCN(C(=O)COC(=O)/C(=C/c1ccccc1)NC(C)=O)c1c(N)n(Cc2ccccc2)c(=O)[nH]c1=O | i[11.6 µM] | i | nt | nt | nt | nt
O=S(=O)(Nc1cc2nc3ccccc3nc2n1Cc1ccccc1)c1ccc(Cl)cc1 | i | ? | 1.3µM | 0.83µM | i | i
CC1Sc2ccc(S(=O)(=O)N3CCC(C(N)=O)CC3)cc2NC1=O (stereo unspecified) | i | i | i | ? | i | i
CN(c1ccccc1)S(=O)(=O)c1ccc(C(=O)NNC(=O)c2ccccc2)cc1 | i | i | i | i | nt | i
CCN(CC)CCOc1cc2c(nn1)Oc1ccccc1N2C | i | i | i | 3.3µM | ? | i
COc1ccc(C(O)c2nc(-c3cnn(C)c3)cs2)cc1 (stereo unspecified) | i | nt | nt | nt | nt | nt
CC(=O)Oc1ccc2c(=O)c(Oc3ccccc3)coc2c1OC(C)=O | i | i | i | i | i | i
COc1cc([C@@H]2CC=C(C(=O)O)[C@H](c3cccc(Cl)c3)N2S(=O)(=O)c2ccc(C)cc2)cc(OC)c1OC | i | i | ? | 13µM | nt | i
O=C(COc1ccc2ccccc2c1)NNC(=O)c1cnccn1 | i | i | 15µM | 9.3µM | i | i
Cc1ccc2c(c1)N(CC(=O)N1CCCCC1)C(=O)C(C)O2 (stereo unspecified) | i | i | i | 9.3µM | i | i
Cc1ccc(CNC(=O)c2ccc(N3CCC4(CC3)CC(c3cccc(Br)c3)=NO4)c([N+](=O)[O-])c2)cc1 | i | i | ? | ? | nt | i
SMILES | AMA1-RON2 inh | HCV inh | Pf growth 48h | Pf growth 96h | NS1 function inh | SARS PLpro yeast
COc1ccc(-c2sc3ccccc3c2-c2ccc(O)cc2)cc1 | i | ? | nt | nt | nt | i
COc1ccc(CSc2cccc3cccnc23)cc1[N+](=O)[O-] | i | i | i | 6.6µM | i | i
CCC(=Nc1ccc(OC)cc1OC)c1c(O)n(C2CCCCC2)c(=O)[nH]c1=O | i | ? | 7.4µM | ? | i | i
Oc1cc(Nc2ccc(N3CCCCC3)cc2)cc2cccnc12 | nt | nt | 0.1µM | 0.093µM | nt | i
Cc1cc(C)cc(NC(=O)c2cc(C)nc3ccccc23)c1 | i | i | ? | 12µM | i | i
Cc1ccc(NS(=O)(=O)c2ccc(C(=O)N3CCC3)cc2)cc1 | i | ? | ? | i | nt | i
COc1ccc(C(CNC(=O)c2[nH]c(C)c(C(C)=O)c2C)N2CCOCC2)cc1 (stereo unspecified) | i | i | ? | ? | nt | i
COc1ccc(C(=O)Nc2cccc(-c3cc4ccccc4oc3=O)c2)cc1[N+](=O)[O-] | i | ? | 13µM | i | i | i
CCOc1cc(NC(=O)C(C)C)c(OCC)cc1NC(=O)Nc1ccccc1 | i | i | i | 12µM | i | i
COc1cccc(C(=O)COc2cccc(NC(=O)c3cccc([N+](=O)[O-])c3)c2)c1 | i | 8.9µM | ? | ? | i | i
COc1ccc(COC(=O)C2=C(C)NC(=O)NC2c2cccc(Br)c2)cc1 (stereo unspecified) | i | 10µM | ? | ? | i | i
C=CCOC(=O)C1=C(C)NC(=S)C(C#N)(CC=C)C1c1ccccc1Cl (stereo unspecified) | i | i | 1.5µM | 1.5µM | i | i
COc1ccc(CNCCC2(Cc3ccccc3)CC(C)N(C)CC2C)cc1OC (stereo unspecified) | i | 7.94µM | ? | i | i | i
CC(=O)c1ccccc1OCc1ccc(S(=O)(=O)Cc2ccccc2)cc1 | i | 10µM | i | i | i | i
CCOC(=O)C1=C(C)NC(=O)NC1c1ccc(OC(=O)c2ccco2)cc1 (stereo unspecified) | i | i | i | 7.4µM | i | i
O=C(O)/C=C/c1cnn(-c2ccccc2)c1 | i | i | i | i | i | i
CCCN(C(=O)C(=O)Nc1ccc2nc3n(c(=O)c2c1)CCCCC3)c1ccc(OCC)cc1 | i | ? | 0.12µM | i | i | i
CCc1ccc(NC(=O)C(C)OC(=O)c2ccc(N3CCCC3)c([N+](=O)[O-])c2)cc1 (stereo unspecified) | i | ? | i | i | i | i
CC(=O)c1ccc(NC(=O)CN2CCCCCC2)cc1 | i | i | i | i | i | i
c1ccc(CN2CCCC3(CCCN(Cc4nc(CC5CC5)no4)C3)C2)cc1 (stereo unspecified) | i | i | i | i | i | i
Cc1[nH]c(=S)[nH]c(=O)c1Cc1ccccc1 | i | i | i | 13.1µM | i | i
CCOC(=O)N1CCN(C(=O)c2ccc3oc(CCCc4ccccc4)nc3c2)CC1 | i | i | i | 10µM | i | nt
CCOC(=O)C1(CCc2ccccc2)CCN(C(=O)CN2CCOC2=O)CC1 | i | i | i | 1.7µM | i | i
